The values that follow come from PubChem BioAssay (Tox21).

Inconclusive results are not listed. A number with no mark means an inactive call. Calls of active or inactive are those of the source. Calls come from the whole dose curve.
% is set by controls: 0 for no effect and ±100 for the full control effect; potency is the fitted concentration of half-maximal effect.

The test in a line: qHTS assay to identify small molecule agonists of the hypoxia (HIF-1) signaling pathway - cell viability counter screen (AID 1224844). Note: nearly all actives have a fitted effect of over 50% in size. The note with it: HRE-bla ME-180 viability, CellTiter-Glo luminescence, 17 h; series mostly up to 76.8 µM; activity change, negative = cytotoxicity: at the top concentration. The text has this:
National Center for Advancing Translational Sciences [NCATS]
NIH Chemical Genomics Center [NCGC]
U.S. Environmental Protection Agency [EPA]
National Institutes of Environmental Health Sciences [NIEHS]
National Toxicology Program [NTP]
U.S. Food and Drug Administration [FDA]
Hypoxia-inducible factor-1 (HIF-1) is the major hypoxia-regulated transcription factor that controls cellular responses to low oxygen concentration. HIF-1 is composed of two subunits: hypoxia responsive HIF-1-alpha and constitutively expressed HIF-1-beta, which is also known as aryl hydrocarbon receptor nuclear translocator. During hypoxic conditions, HIF-1-alpha heterodimerizes with HIF-1-beta and translocates into the nucleus where the HIF-1 complex binds to the hypoxia-response element (HRE) and activates expression of target genes such as VEGF (vascular endothelial growth factor). The HIF-1 pathway is essential to normal growth and development, and is involved in the pathophysiology of cancer, inflammation, and ischemia.
Using a beta-lactamase reporter-gene under control of the hypoxia response element, a cell-based assay [CellSensor(TM) HRE-bla ME-180 from Life Technologies, Carlsbad, CA] was used to measure hypoxia-induced signaling. Tox21 10K library compounds were measured for their ability to induce the reporter gene activity. The cytotoxicity of the Tox21 compound library against HRE-bla ME-180 cell line was tested in parallel by measuring cell viability using CellTiter-Glo assay (Promega, Madison, WI) in the same assay wells.
Tox21 Assay Protocol Summary:
HRE-bla ME-180 cells were dispensed at 2,000 cells per well in 6 uL of assay medium containing 0.5% dialyzed FBS into black wall/clear-bottom 1536-well plates using a Multidrop Combi (Thermo Scientific, Waltham, MA) dispenser. After the assay plates were incubated at 37C and 5% CO2 for 5 hrs, 23 nL of compounds dissolved in DMSO, positive controls or DMSO only was transferred to each well of the assay plate using a Pintool station (Kalypsys, San Diego, CA). The assay plates were incubated at 37C and 5% CO2 for 17 hrs. One uL of LiveBLAzerTM B/G FRET substrate (CCF4-AM) (Life Technologies) was added to each well using a Flying Reagent Dispenser (FRD, Aurora Discovery, San Diego, CA). After 2 hr incubation at room temperature, fluorescence intensity (405 nm excitation, 460 nm and 530 nm emissions) was measured using an Envision plate reader (PerkinElmer, Shelton, CT). For cytotoxicity, 4 ul/well of CellTiter-Glo reagent was added into the assay plates using an FRD. After 30 min incubation at room temperature, the luminescence intensity was measured using a ViewLux plate reader (PerkinElmer).
In the case of `CCCCCCCCNC`, the “activity change, negative = cytotoxicity” value was 0.583%. For `Clc1cc(Cl)c2c(c1)N=C1CCCCCN1C2`, the “activity change, negative = cytotoxicity” value is -3.1% [at 35.3 µM]. Same read-out and setting: the same measure for `CCCC1CCCC(=O)O1` (stereo not given): 0.498%; for `CCCC(=O)OCc1ccccc1`: 7.77%; for `Cc1cc(C)n(CO)n1`: 1.76%. As for `CC(C)C[C@H](NC(=O)[C@H](Cc1ccccc1)NC(=O)c1cnccn1)B(O)O`, the Potency is 21.3 nM (active).

As for `COC(=O)Cc1cccc2ccccc12`, the “activity change, negative = cytotoxicity” value is 2.03%. `C[C@@H](O)[C@H]1C(=O)N2C(C(=O)O)=C(S[C@@H]3CN[C@H](CNS(N)(=O)=O)C3)[C@H](C)[C@H]12`: the “activity change, negative = cytotoxicity” value was -16% [at 35.3 µM]. Still for that read-out and setting: the same measure for `O=C(O)c1ccncc1`: -2.2%; for `O=C(c1ccc(Cl)cc1)c1ccc(Cl)cc1`: 2.84%. Regarding `O=C(OCCOCCOCCOC(=O)c1ccccc1)c1ccccc1`, the “activity change, negative = cytotoxicity” value is 3.04%.

For the compound `CS(C)=O`, the “activity change, negative = cytotoxicity” value is 11.9%. For `N#C[C@@H]1CC(F)(F)CN1C(=O)CNC1CC2CCC(C1)N2c1ncccn1` (stereo not given in full), the “activity change, negative = cytotoxicity” value was 1.28%. On the same count and under the same terms, the same measure for `C[C@H]1C[C@H]2[C@@H]3CCC4=CC(=O)C=C[C@]4(C)[C@@]3(F)[C@@H](O)C[C@]2(C)[C@@]1(O)C(=O)COP(=O)(O)O`: -30.7%; for `Nc1cccc2c(=O)[nH][nH]c(=O)c12`: 1.16%; for `COc1cccc([C@H](O)C2CCN(CCc3ccc(F)cc3)CC2)c1OC`: -2.55%.

For the compound `CC(C)(C)N`, the “activity change, negative = cytotoxicity” value is 10.8%.

For the compound `CC(C)Cc1nccs1`, the “activity change, negative = cytotoxicity” value is 0.302%. Consider `CC(C)=CCC[C@H](C)CCO`, for which the “activity change, negative = cytotoxicity” value is 5.73%. On to `CCC(C)C1N=C(C)C(C)S1` (stereo not given), for which the “activity change, negative = cytotoxicity” value was 0.69%. As to `CCCCCCCCS`, the “activity change, negative = cytotoxicity” value is 10.8%.

In the case of `CC(=O)S[C@H](C(=O)N[C@H]1Cc2ccccc2[C@H]2CCC[C@@H](C(=O)O)N2C1=O)C(C)C`, the “activity change, negative = cytotoxicity” value is -4.75%. As to `C=CC(O)CCCCC` (stereo not given), the “activity change, negative = cytotoxicity” value is 0.017%. `Nc1ccc(-c2ccc(F)cc2)cc1`: the “activity change, negative = cytotoxicity” value was 0.284%. Same read-out and setting: in the case of `CC1(C)CC(O)CC(C)(C)N1[O]` it was 7%; in that of `Clc1cccc(C(c2ccc3nc[nH]c3c2)n2ccnc2)c1` (stereo not given), 1.03% [at 35.3 µM]. Take `CCOc1cc(OCC)c(C(C)=O)cc1OCC`: the “activity change, negative = cytotoxicity” value was 1.44%.

Regarding `O=C(O)c1ccccc1-n1cc(C(=O)O)c(=O)c2cc(Nc3c(F)cc(F)cc3Cl)c(Cl)cc21`, the “activity change, negative = cytotoxicity” value is -0.832%. Same read-out and setting: in the case of `O=C(O)c1ccc(O)c(O)c1` it was 6.22%. `O=C1C=CCCC1`: the “activity change, negative = cytotoxicity” value is -22.4%.

For `CC1=CC(=C(c2ccc(N)cc2)c2ccc(N)cc2)C=CC1=N`, the activity change, negative = cytotoxicity was -15.8% [at 6.97 µM]. The same measure, in the same setting: the same measure for `C(/C=C/C=C/Nc1ccccc1)=Nc1ccccc1`: 4.85%; for `O=C(OCCN1CCOCC1)c1cccnc1Nc1cccc(C(F)(F)F)c1`: 14.1% [at 35.3 µM]; for `CCOC(C)OCC`: -23.2%.

As to `O=Cc1ccc(Cl)c([N+](=O)[O-])c1`, the “activity change, negative = cytotoxicity” value was 20.4%.

On to `CC(C)(C)c1cc(C=O)cc(C(C)(C)C)c1O`, for which the “activity change, negative = cytotoxicity” value is 1.68% [at 35.3 µM]. Still for that read-out and setting: in the case of `CCCCCCCCCC(C)C=O` (stereo not given) it was -0.257%. The same measure, in the same setting: in the case of `O=C(OC1C[C@H]2CC[C@@H](C1)[N+]21CCCC1)C(O)(c1ccccc1)c1ccccc1` (stereo not given in full) it was -3.64% [at 35.3 µM].

With `COc1ccc(/C=C/c2cc(OC)cc(=O)o2)cc1`, the “activity change, negative = cytotoxicity” value is 4.44% [at 35.3 µM]. In the case of `C[Si](C)(C)O[Si](C)(C)O[Si](C)(C)C`, the “activity change, negative = cytotoxicity” value was 6.06%.
